Unmarked numbers belong to inactive results. Results filed as inconclusive are left out. Where a call stands in place of a potency, no number is given. The source made the active and inactive calls. Unless noted, calls come from the whole dose curve; as a rule, active = well fitted curve in the direction sought with a large enough effect in the repeat runs; inconclusive = weak or mixed curves; inactive = no such curve, though single readings can be large; an effect the other way counts as inactive or inconclusive.
Assays:
[1] = qHTS assay to identify small molecule antagonists of the estrogen related receptor (ERR) signaling pathway from Tox21 library - cell viability counter screen (AID 1224834); note: nearly all actives have a fitted effect of over 30% in size
Summary of the method: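 Seeded ERR cells were rested 6 h at 37 C/5% CO2 before compounds, positive and negative controls or DMSO were added. Incubation continued for 17.5 h, and viability was then quantified by CellTiter-Fluor fluorescence.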

[2] = biological target: Luciferin 4-monooxygenase (Photinus pyralis) (UniProt P08659); assay: qHTS assay to identify small molecule inhibitors of firefly luciferase (AID 1224835); note: series mostly up to about 120 µM; nearly all actives have a fitted effect of over 25% in size
Summary of the method: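 Biochemical qHTS: compounds run as interplate titrations against purified firefly enzyme, with D-luciferin and ATP each at its KM concentration. Light output recorded by CCD imaging.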

[3] = qHTS assay to identify small molecule agonists of the constitutive androstane receptor (CAR) signaling pathway - cell viability counter screen (AID 1224836); note: series mostly up to about 92 µM; nearly all actives have a fitted effect of over 45% in size
Summary of the method: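 Viability read-out: CellTiter-Fluor fluorescence after 23 h compound exposure at 37 C/5% CO2 in double-stable HepG2-CYP2B6-hCAR cells, with PK11195 present at 0.75 uM final; compounds tested in 15-point titration.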

[4] = qHTS assay to identify small molecule antagonists of the constitutive androstane receptor (CAR) signaling pathway - cell viability counter screen (AID 1224837); note: series mostly up to about 92 µM; nearly all actives have a fitted effect of over 45% in size
Summary of the method: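 To flag cytotoxic false antagonists, HepG2 hCAR/CYP2B6-2.2kb cells were treated 23 hr with 15-concentration compound series and 50 nM CITCO at 37 C/5% CO2; CellTiter-Fluor fluorescence was the measured end point.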

[5] = biological target: Nuclear receptor subfamily 1 group I member 3 (Homo sapiens) (UniProt Q14994); assay: qHTS assay to identify small molecule antagonists of the constitutive androstane receptor (CAR) signaling pathway (AID 1224838);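 note: HepG2 cells stably expressing hCAR with CYP2B6 luciferase reporter stimulated by CITCO; nearly all actives have a fitted effect of over 40% in size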
Summary of the method: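 Human hepatoma HepG2 cells expressing hCAR and a CYP2B6 promoter (2.2 kb) luciferase construct; compound titration (15 points) with 50 nM CITCO final, 24 h at 37 C/5% CO2; luminescence via ONE-Glo after 30 min at room temperature.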

[6] = biological target: Nuclear receptor subfamily 1 group I member 3 (Homo sapiens) (UniProt Q14994); assay: qHTS assay to identify small molecule agonists of the constitutive androstane receptor (CAR) signaling pathway (AID 1224839);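 note: HepG2 cells stably carrying human CAR and a CYP2B6 luciferase reporter; series mostly up to about 92 µM; nearly all actives have a fitted effect of over 15% in size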
Summary of the method: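 Luminescence read-out (ONE-Glo, 30 min, room temperature) from double-stable HepG2-CYP2B6-hCAR cells exposed 24 h to 15-point compound series in presence of 0.75 uM PK11195 final.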

[7] = qHTS assay to identify small molecule antagonists of the estrogen related receptor signaling pathway with the pleiotropic PPARgamma coactivator (PGC) from Tox21 10K library - cell viability counter screen (AID 1224840; active = well fitted cell-killing curve with a large enough effect in the repeat runs, not every such curve was filed as active; note: nearly all actives have a fitted effect of over 40% in size)
Summary of the method: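 Seeded PGC/ERR cells (2,000/well, 6 h, 37 C/5% CO2) get compound by pin tool; 17.5 h incubation at 37 C; CellTiter-Fluor added, 30 min, fluorescence measured.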

[8] = biological target: Thyrotropin receptor (Homo sapiens) (UniProt P16473); assay: qHTS assay to identify small molecule agonists of the thyroid stimulating hormone receptor (TSHR) signaling pathway (AID 1224843; calls by dose curve; note: nearly all actives have a fitted effect of over 45% in size)
Summary of the method: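 Agonist-mode screen: TSHR HEK293 cells received test chemicals for half an hour at room temperature, then HTRF cAMP detection reagents for one hour prior to fluorescence measurement. Each chemical ran as a 15-concentration series, triplicated.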

[9] = qHTS assay to identify small molecule agonists of the hypoxia (HIF-1) signaling pathway - cell viability counter screen (AID 1224844; calls by dose curve; note: nearly all actives have a fitted effect of over 50% in size)
Summary of the method: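 HRE-bla ME-180; 0.5% dFBS; cpd 17 h, 37C, 5% CO2; CellTiter-Glo lum., 30 min RT, post-FRET read, same wells.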

[10] = qHTS assay to identify small molecule agonists of H2AX (AID 1224845; active = well fitted activation curve with a large enough effect in the signal ratio in the repeat runs, not every such curve was filed as active; the % refers to the signal ratio)
Summary of the method: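 Wild-type CHO-K1 cells, plated overnight, exposed 3hr at 37C to 15 concentrations (0.76% DMSO final). Lysed, then HTRF anti-pH2AX (S139) cryptate and anti-H2AX-d2 antibodies, 24 hr room temperature; 665/620 nm emission read.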

[11] = qHTS assay to identify small molecule agonists of H2AX - cell viability counter screen (AID 1224847; calls by dose curve; note: top concentration of the series differs between compounds; nearly all actives have a fitted effect of over 30% in size)
Summary of the method: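 CHO-K1 wt, 1000 cells/well, o/n 37C; cpds 15 conc, 3 h 37C, 0.76% DMSO; CellTiter-Glo, 30 min RT, luminescence.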

[12] = qHTS RealTime-Glo MT Cell Viability Assay in HepG2 cells - 24 hour (AID 1224867); note: nearly all actives have a fitted effect of over 50% in size
Summary of the method: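 Luminescence read-out: viable HepG2 cells reduce a prosubstrate to a NanoLuc substrate, giving a signal proportional to live cell number. Reads taken at 0, 8, 16, 24, 32 and 40 h of compound exposure at 37 C.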

[13] = qHTS RealTime-Glo MT Cell Viability Assay in HEK293 cells - 32 hour (AID 1224868); note: top concentration of the series differs between compounds; nearly all actives have a fitted effect of over 50% in size
Summary of the method: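 Nonlytic real-time viability readout: viable cells convert prosubstrate to NanoLuc substrate, giving luminescence proportional to live cell number. HEK293, 600 cells/well, compound added after 5 h, continuous culture at 37 C.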

[14] = A CellTox Green Cytotoxicity Assay to monitor cytotoxicity in HEK293 cells - 0 hour (AID 1224869); note: nearly all actives have a fitted effect of over 50% in size
Summary of the method: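 Tox21 screen in HEK293: membrane-impermeant cyanine dye fluoresces on binding dead-cell DNA; compound pinned 5 h post-seeding, plates held at 37 C, signal read repeatedly through 40 h.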

[15] = qHTS RealTime-Glo MT Cell Viability Assay in HepG2 cells - 40 hour (AID 1224870); note: nearly all actives have a fitted effect of over 50% in size; note: potency is the fitted concentration of half-maximal effect
Summary of the method: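 HepG2 cells (600/well) mixed with RealTime-Glo MT reagent, settled 5 h at 37 C/5% CO2 before compound addition. Nonlytic NanoLuc luminescence from viable-cell prosubstrate reduction read repeatedly during 40 h treatment at 37 C.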

[16] = qHTS assay to identify small molecule agonists of the hypoxia (HIF-1) signaling pathway (AID 1224846; active = well fitted activation curve with a large enough effect in the signal ratio in the repeat runs, not every such curve was filed as active; the % refers to the signal ratio)
Summary of the method: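 Reporter induction in HRE-bla ME-180 cells is taken as agonism: cells sit 5 hrs after plating, receive compounds or DMSO only, incubate 17 hrs at 37C under 5% CO2, and are loaded with CCF4-AM for beta-lactamase FRET measurement.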

Thyrotropin receptor (Homo sapiens), sequence (P16473 whole entry, looked up): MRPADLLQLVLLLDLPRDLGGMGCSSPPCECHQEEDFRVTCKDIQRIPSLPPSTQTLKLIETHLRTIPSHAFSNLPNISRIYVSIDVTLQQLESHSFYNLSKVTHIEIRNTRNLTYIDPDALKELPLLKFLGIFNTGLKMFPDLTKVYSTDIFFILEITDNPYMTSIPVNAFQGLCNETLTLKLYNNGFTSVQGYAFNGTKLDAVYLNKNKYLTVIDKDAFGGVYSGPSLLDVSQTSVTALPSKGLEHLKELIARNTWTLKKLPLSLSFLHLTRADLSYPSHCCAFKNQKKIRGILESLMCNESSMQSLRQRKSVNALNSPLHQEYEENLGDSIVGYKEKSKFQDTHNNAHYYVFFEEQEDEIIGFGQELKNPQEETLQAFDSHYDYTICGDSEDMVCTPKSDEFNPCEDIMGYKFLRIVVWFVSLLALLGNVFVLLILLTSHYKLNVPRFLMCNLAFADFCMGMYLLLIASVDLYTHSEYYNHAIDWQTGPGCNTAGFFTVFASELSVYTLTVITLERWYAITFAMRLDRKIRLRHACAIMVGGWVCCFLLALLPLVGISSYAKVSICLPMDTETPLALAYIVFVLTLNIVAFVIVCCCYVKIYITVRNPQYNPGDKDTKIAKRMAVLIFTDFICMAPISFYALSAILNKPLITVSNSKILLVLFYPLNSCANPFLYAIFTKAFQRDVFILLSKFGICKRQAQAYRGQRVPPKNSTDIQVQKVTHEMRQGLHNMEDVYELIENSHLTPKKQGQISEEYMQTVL
Nuclear receptor subfamily 1 group I member 3 (Homo sapiens), sequence (Q14994 whole entry, looked up): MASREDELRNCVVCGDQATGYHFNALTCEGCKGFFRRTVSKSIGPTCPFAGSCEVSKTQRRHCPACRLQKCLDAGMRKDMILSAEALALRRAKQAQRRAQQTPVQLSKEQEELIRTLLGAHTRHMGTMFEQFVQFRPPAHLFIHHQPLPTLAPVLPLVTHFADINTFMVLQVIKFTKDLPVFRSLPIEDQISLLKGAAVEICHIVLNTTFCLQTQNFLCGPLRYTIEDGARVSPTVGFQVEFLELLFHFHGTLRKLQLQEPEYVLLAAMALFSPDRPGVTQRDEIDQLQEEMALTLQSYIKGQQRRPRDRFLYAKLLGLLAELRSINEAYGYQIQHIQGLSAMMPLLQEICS
Luciferin 4-monooxygenase (Photinus pyralis), sequence (P08659 whole entry, looked up): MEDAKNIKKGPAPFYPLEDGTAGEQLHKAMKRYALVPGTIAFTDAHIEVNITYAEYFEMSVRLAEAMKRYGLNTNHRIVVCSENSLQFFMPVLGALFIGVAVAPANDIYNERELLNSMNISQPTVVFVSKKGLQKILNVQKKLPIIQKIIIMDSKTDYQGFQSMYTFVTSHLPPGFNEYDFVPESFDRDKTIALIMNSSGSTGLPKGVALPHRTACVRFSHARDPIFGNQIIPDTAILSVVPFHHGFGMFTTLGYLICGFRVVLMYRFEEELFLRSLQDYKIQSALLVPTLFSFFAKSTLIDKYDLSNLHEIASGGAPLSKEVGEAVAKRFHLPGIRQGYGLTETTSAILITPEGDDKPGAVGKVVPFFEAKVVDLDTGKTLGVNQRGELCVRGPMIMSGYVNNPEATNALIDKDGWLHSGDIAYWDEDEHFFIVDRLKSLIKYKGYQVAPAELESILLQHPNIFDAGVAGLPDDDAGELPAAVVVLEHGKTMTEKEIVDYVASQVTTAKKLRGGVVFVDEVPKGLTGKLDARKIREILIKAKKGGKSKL

CN(C)C(=O)Oc1cccc([N+](C)(C)C)c1
Potency [1]: inactive
Potency [2]: inactive
outcome [3]: inactive
outcome [4]: inactive
Potency [5]: inactive
Potency [6]: inactive
outcome [7]: inactive
Potency [8]: inactive
Potency [9]: inactive
Potency [10]: inactive
outcome [11]: inactive
outcome [12]: inactive
Potency [13]: inactive
outcome [14]: inactive
Potency [15]: inactive

O=C(O)c1cc(C(=O)O)cc(C(=O)O)c1
Potency [1]: inactive
Potency [2]: inactive
outcome [3]: inactive
outcome [4]: inactive
Potency [5]: inactive
Potency [6]: inactive
outcome [7]: inactive
Potency [8]: inactive
Potency [9]: inactive
Potency [10]: inactive
outcome [11]: inactive
outcome [12]: inactive
Potency [13]: inactive
outcome [14]: inactive
Potency [15]: inactive

O=C(c1ccccc1)C1(O)CCCCC1
Potency [1]: inactive
Potency [2]: inactive
outcome [3]: inactive
outcome [4]: inactive
Potency [5]: inactive
Potency [6]: inactive
outcome [7]: inactive
Potency [8]: inactive
Potency [9]: inactive
Potency [10]: inactive
outcome [16]: inactive
outcome [11]: inactive
outcome [12]: inactive
Potency [13]: inactive
outcome [14]: inactive
Potency [15]: inactive

CCCCN(CCC(=O)OCC)C(C)=O
Potency [1]: inactive
Potency [2]: inactive
outcome [3]: inactive
outcome [4]: inactive
Potency [5]: inactive
Potency [6]: inactive
outcome [7]: inactive
Potency [8]: inactive
Potency [9]: inactive
Potency [10]: inactive
outcome [16]: inactive
outcome [11]: inactive
outcome [12]: inactive
Potency [13]: inactive
outcome [14]: inactive
Potency [15]: inactive

COc1cccc(OC)c1C(=O)N[C@@H]1C(=O)N2[C@@H]1SC(C)(C)[C@@H]2C(=O)O
Potency [1]: inactive
Potency [2]: inactive
outcome [3]: inactive
outcome [4]: inactive
Potency [5]: inactive
Potency [6]: inactive
outcome [7]: inactive
Potency [8]: inactive
Potency [9]: inactive
Potency [10]: inactive
outcome [16]: inactive
outcome [11]: inactive
outcome [12]: inactive
Potency [13]: inactive
Potency [15]: inactive

CC[N+](CC)(CC)CCOc1cccc(OCC[N+](CC)(CC)CC)c1OCC[N+](CC)(CC)CC
Potency [1]: inactive
Potency [2]: inactive
outcome [3]: inactive
outcome [4]: inactive
Potency [5]: inactive
Potency [6]: inactive
outcome [7]: inactive
Potency [8]: inactive
Potency [9]: inactive
Potency [10]: inactive
outcome [11]: inactive
Potency [13]: inactive
Potency [15]: 23.9 µM (active)

CC(C)(C#N)Nc1nc(Cl)nc(NC2CC2)n1
Potency [1]: inactive
Potency [2]: inactive
outcome [3]: inactive
outcome [4]: inactive
Potency [5]: inactive
Potency [6]: inactive
outcome [7]: inactive
Potency [8]: inactive
Potency [9]: inactive
Potency [10]: inactive
outcome [16]: inactive
outcome [11]: inactive
outcome [12]: inactive
Potency [13]: inactive
outcome [14]: inactive
Potency [15]: inactive

COc1cc(C(=O)OC(COCCC(C)C)CN2CCOCC2)cc(OC)c1OC (stereo unspecified)
Potency [1]: inactive
Potency [2]: inactive
outcome [3]: inactive
outcome [4]: inactive
Potency [5]: inactive
Potency [6]: inactive
outcome [7]: inactive
Potency [8]: inactive
Potency [9]: inactive
Potency [10]: inactive
outcome [16]: inactive
outcome [11]: inactive
Potency [13]: inactive
outcome [14]: inactive
Potency [15]: inactive

CCCCCCCCCCOc1cc2c(=O)c(C(=O)OCC)c[nH]c2cc1OCC
viability change, negative = cytotoxic [1]: 3.47% [at 8.39 µM]
activity change, negative = inhibition [2]: -1.76% [at 10.5 µM]
viability change, negative = cytotoxic [3]: 4.44% [at 8.39 µM]
activity change, negative = cytotoxicity [4]: 5.07% [at 8.39 µM]
activity, negative = inhibition [5]: 5.74% [at 8.39 µM]
activation [6]: -0.235% [at 8.39 µM]
viability change, negative = cytotoxic [7]: 9.28% [at 8.39 µM]
activation [8]: -0.126% [at 8.39 µM]
activity change, negative = cytotoxicity [9]: 1.84% [at 6.97 µM]
activation (H2AX phosphorylation) [10]: 0.376% [at 14 µM]
activation [16]: 0.236% [at 7.01 µM]
activity change, negative = cytotoxicity [11]: 1.5% [at 14 µM]
activity change, negative = cytotoxic [13]: 6.41% [at 6.97 µM]
cytotoxicity [14]: -0.138% [at 6.97 µM]
activity change, negative = cytotoxic [15]: 0.617% [at 6.97 µM]

From PubChem BioAssay (Tox21)
